# Whole data set: some 33,000 sequences, median “E-score (-0.5 to 0.5)” near -0.054, cut for the highest 2% near 0.35. Many of the other results were omitted from the sample, so the highest values are more common in it than they were.
# Molecular target: T1, Stb5 (UniProt P38699)
# T1 sequence: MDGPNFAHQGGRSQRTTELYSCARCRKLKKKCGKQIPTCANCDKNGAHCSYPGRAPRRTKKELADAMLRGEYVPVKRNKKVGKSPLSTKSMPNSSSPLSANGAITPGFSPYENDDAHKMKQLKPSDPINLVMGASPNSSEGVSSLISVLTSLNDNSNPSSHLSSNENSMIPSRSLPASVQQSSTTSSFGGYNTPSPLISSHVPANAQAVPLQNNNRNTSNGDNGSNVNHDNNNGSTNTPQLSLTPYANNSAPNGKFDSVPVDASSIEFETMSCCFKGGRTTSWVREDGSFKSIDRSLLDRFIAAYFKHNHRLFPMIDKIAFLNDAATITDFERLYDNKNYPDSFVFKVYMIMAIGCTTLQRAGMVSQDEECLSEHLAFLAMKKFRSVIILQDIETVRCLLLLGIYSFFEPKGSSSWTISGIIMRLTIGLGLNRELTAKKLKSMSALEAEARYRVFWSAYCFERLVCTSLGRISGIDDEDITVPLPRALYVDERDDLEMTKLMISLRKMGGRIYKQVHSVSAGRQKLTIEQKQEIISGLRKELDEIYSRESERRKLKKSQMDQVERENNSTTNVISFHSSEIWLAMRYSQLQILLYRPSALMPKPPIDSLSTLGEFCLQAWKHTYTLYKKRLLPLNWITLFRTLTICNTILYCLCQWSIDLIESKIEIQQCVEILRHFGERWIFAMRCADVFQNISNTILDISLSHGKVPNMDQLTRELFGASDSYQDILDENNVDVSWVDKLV
# Assay: PBM E-score (8-mer binding enrichment) (E-score (-0.5 to 0.5)); higher = stronger / more preferred TF binding
# Conditions: protein concentration: 200 nM; construct: GST-full length
# Protocol: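 Universal 'all 10-mer' protein binding microarrays (Agilent AMADID 015681) probed with GST-tagged S. cerevisiae TFs (full-length or DBD) made by in vitro transcription/translation (PURExpress), about 100-200 nM. Bound TF was detected with fluorescent anti-GST. Each ungapped 8-mer (which stands for itself and its reverse complement) is scored by the PBM enrichment score (E-score), a modified Wilcoxon-Mann-Whitney statistic from -0.5 to +0.5, computed with the Universal PBM Analysis Suite. Scale: above 0.35 generally sequence-specific binding.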
row,Sequence,PBM E-score
1,ACTCCGTC,0.367
2,CACGCTGG,-0.14
3,CGCCGCGC,0.368
4,AATACCGG,0.417
5,ATACCGCC,0.434
6,ATAGCCCA,-0.245
7,ACCGTCGC,0.332
8,ACCCTGCG,-0.165
9,GCCGATCC,0.207
10,AGACCCGC,0.36
11,ATCGGTTG,0.0401
12,CTTCGGCA,0.209
13,AAACGAAC,-0.193
14,AACCACCA,-0.124
15,CCTTAATA,0.03
16,AGCTCTCC,-0.325
17,CCGTCGGA,0.37
18,AAACCTTT,0.0851
19,AACGCCTC,-0.064
20,ACCCCGAT,0.441
21,ACAGGTCA,-0.136
22,ATAACCCC,0.412

row,Sequence,PBM E-score
1,CTCTCCGA,0.00777
2,CTCACCGC,0.164
3,CTCCAGCC,-0.15
4,ATAACACA,-0.107
5,TAAATGCA,-0.18
6,CGGCATGC,0.273
7,TCGAATCA,-0.163
8,ATCCGCCA,0.18
9,CCCACAGC,-0.146
10,GAGCCCGC,0.252
11,CGGACCCA,0.381
12,AACAGCGG,0.366
13,CGGGGACA,0.415
14,CCACCGCA,0.245
15,TCCGTGCA,0.23
16,AGCGGTAA,0.34
17,GCCGCGGA,0.299
18,CGGTATCC,0.211
19,TGGACTAA,-0.0846
20,GCTAAGTA,-0.0566
21,AACACCCA,-0.0193
22,ATACCGCA,0.325

row,Sequence,PBM E-score
1,ACGGCAAT,0.377
2,AAGTACCA,-0.0936
3,CTCCGCCC,0.397
4,AAGACCTC,-0.0749
5,ACCGCCGA,0.405
6,CCACCGCC,0.282
7,ACGACGGC,0.146
8,ATAGCGCG,0.0127
9,CGGTCATA,0.448
10,GTGAAGCA,-0.165
11,CCCGACGG,0.437
12,AGCTCGAA,-0.0836
13,GACGGCGC,0.199
14,GTCGGAAA,0.274
15,AGTCCCGA,0.342
16,CTTGGGTA,-0.128
17,CGCAGCAG,-0.0406
18,AAGGCGGA,0.292
19,CTGCCGTC,0.121
20,TACCGGCA,0.31
21,AAAAGCCT,-0.122
22,AGGACGTA,-0.182

row,Sequence,PBM E-score
1,AACCACCG,0.406
2,ATTCCGTC,0.141
3,ACCAAAAG,-0.113
4,GCAAAAGA,-0.0404
5,GTCACCGA,0.285
6,AGACGCCA,-0.181
7,ACAAAGAG,-0.148
8,CGACGATC,-0.058
9,CACCGCAC,0.357
10,GTACCAAC,-0.00359
11,GACCGCGA,0.31
12,CACCGCCA,0.408
13,AAGAATAA,0.0987
14,CTTGCCAC,-0.0929
15,AATTTTAT,0.292
16,AGGGGTTC,-0.15
17,CGGCGCGA,0.373
18,GGCCGCCC,0.253
19,AAGGGCAT,-0.336
20,AACCGATG,0.143
21,CGGGTTAC,0.0485
22,AAGACTAG,-0.389

row,Sequence,PBM E-score
1,ACGGGCAG,-0.0575
2,CACCGAAG,0.253
3,CCACCGCG,0.3
4,CTCGTTTC,-0.214
5,AAGGACCG,0.383
6,CGGTGTGC,0.219
7,CCCGACTA,0.312
8,AATCGGTA,0.262
9,ACGCGGCA,0.189
10,AACCCCCG,0.401
11,GAAACGTA,-0.0447
12,GCACCTCA,-0.199
13,CTGACAGA,-0.0917
14,CGGCACCA,0.394
15,GGCCGTTA,0.213
16,ATCAAAGA,-0.248
17,CATCATAG,-0.0501
18,AATGCCGT,0.425
19,AACCCCGT,0.448
20,CACCGGCC,0.318
21,ACCGGACG,0.329
22,AATCGGTG,0.405

# From the supplement of paper PMC3334620
